Screens deposited in PubChem BioAssay by National Center for Advancing Translational Sciences (NCATS).
TDP1 cell noCPT – qHTS for Inhibitors of human tyrosyl-DNA phosphodiesterase 1 (TDP1): qHTS in cells in absence of CPT; DT40 Tdp1-/- hTDP1 cells, no CPT, ATP luminescence, 48 h; Potency, µM (titrated, usually from 46.2 µM), for the others: top-dose activity change, negative = growth inhibition, usual class: inhibitors; hit rate 15% among 420,000; also: nearly all actives have a fitted effect of over 55% in size
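Chicken DT40 Tdp1-/- cells complemented with human TDP1, screened without camptothecin (DMSO vehicle only), 400 cells/well. Compounds pin-transferred, cells incubated at 37 °C for at least 48 hr. Growth read as ATP-dependent luminescence (CellTiter-Glo, 30 min at RT).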
TDP1 cell CPT – DT40-hTDP1 cell growth loss with CPT | chicken DT40 Tdp1-/-;hTDP1 cells + 20 nM CPT, ATP luminescence, 48 h | Potency, µM (titrated, usually from 46.2 µM), for the others: at the highest dose activity change, negative = growth inhibition, most hits filed as inhibitors | hit rate 12% among 420,000 | AID 686979; also: nearly all actives have a fitted effect of over 55% in size
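Cell growth measured by CellTiter-Glo luminescence after a minimum 48 h, 37 C compound exposure with 20 nM CPT in Tdp1-knockout DT40 cells stably expressing hTDP1, seeded 400/well; qHTS titration format.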
KB-3-1 tox – KB-3-1 parental cell cytotoxicity | KB-3-1 viability, CellTiter-Glo ATP luminescence, 72 h | Potency, µM (series often up to 46.1 µM), actives largely listed as cytotoxic | hit rate 1.4% among 400,000; also: nearly all actives have a fitted effect of over 60% in size
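Viability of parental KB-3-1 cells, measured by CellTiter-Glo luminescence, followed a 72 h incubation at 37 °C with pinned compounds in phenol-red-free DMEM containing 10% FBS.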
KB-V1 MDR tox – KB-V1 MDR subline cytotoxicity | Potency, µM (titrated, usually from 46.1 µM), most hits filed as cytotoxic | KB-V1 MDR cells viability, CellTiter-Glo, 72 h | hit rate 3.4% among 400,000; also: nearly all actives have a fitted effect of over 60% in size
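Readout: CellTiter-Glo luminescence, 10 min after addition. Cells: KB-V1 MDR subline, 72 h at 37 degrees C with compound. Analysis: corrected, normalized data fitted to concentration-effect curves.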
HT1080 IDH1KD tx – kills HT-1080 cells with IDH1 knockdown; hit rate 2% among 360,000; Potency, µM (highest dose often 46.1 µM), for the others: at the top dose activity, negative = toxicity, hits mostly cytotoxic; HT-1080 IDH1 knockdown viability, ATP luminescence, 48 h;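 also: 0% = DMSO wells and -100% = cell-free medium wells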
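Cytotoxicity counter-line: IDH1KD HT-1080, 48 h, CellTiter-Glo. Curves classed by r2, magnitude and activity.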
HT1080-NT tox – kills 2HG-producing HT-1080-NT fibrosarcoma cells | hit rate 1.6% among 360,000 | Potency, µM (top dose mostly 46.1 µM), without a hit: top-dose activity, negative = less viability, usual class: cytotoxic | HT-1080-NT fibrosarcoma viability, CellTiter-Glo ATP luminescence, 48 h | AID 686970;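 also: NT is the 2HG producing partner of a matched IDH1 knockdown line; 0% = DMSO-treated cells and -100% = media-only wells without cells; nearly all actives have a fitted effect of over 55% in size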
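Viability of the 2HG-overproducing fibrosarcoma line after 48 hours of compound exposure at 37 degrees C was determined by luminescence with CellTiter-Glo, and concentration-effect curves were then fitted and categorized.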
Active calls of the source: *; i = inactive; ? = inconclusive; / = no result given; [ ] = dose if it differs, or a comment. Most compounds without a hit are left out; they make up all but 19% or so of the library. Calls follow the shape of the dose curve; as a rule, active = well fitted curve in the direction sought with a large enough effect; inconclusive = small, poorly fitted or top-dose-only effect, or another doubt; inactive = no such curve, though single readings can be large; an effect the other way counts as inactive or inconclusive. Unless noted, % is scaled to controls: 0 for no effect and ±100 for the full control effect; potency is read from the fitted curve at half-maximal effect.

SMILES	TDP1 cell noCPT	TDP1 cell CPT	KB-3-1 tox	KB-V1 MDR tox	HT1080 IDH1KD tx	HT1080-NT tox
COc1ccc(C(=O)Nc2ccccc2C(=O)Nc2ccccc2C(=O)O)cc1	23µM*	18µM*	?	i	-21%	-18%
CCc1ccc(-c2cn3c(n2)sc2cc(C(=O)NCCCc4ccccc4)ccc23)cc1	-2%	-22%	/	/	/	/
O=C(Oc1cccc2cccnc12)c1cccc(-n2cnnn2)c1	18µM*	?	i	i	11%	18%
CCN=C1S/C(=C\c2sccc2C)C(=O)N1CC	?	?	?	13µM*	5%	18%
COc1ccc(/C=C/C(=O)c2ccccc2O)cc1	?	?	i	i	1%	10%
CC(=O)Nc1ccc(S(=O)(=O)n2cnc3cc(C)c(C)cc32)cc1	18µM*	8.2µM*	i	i	-14%	?
COC(=O)C(C(=O)OC)c1ccccc1NS(=O)(=O)c1ccc(C)cc1	20%	-6%	i	i	-14%	?
COc1ccc(NC(=O)Cn2cc(C(=O)c3ccccc3OC)c(=O)c3ccc(C)nc32)cc1OC	?	-19%	i	i	/	/
CS(=O)(=O)Nc1cccc(-c2cc(NC=O)c3ncc(-c4ccc(F)cc4)n3c2)c1	?	23µM*	i	?	8.2µM*	12µM*
Cc1c(C(=O)N(Cc2cccc(F)c2)C2CCS(=O)(=O)C2)oc2cc(Br)ccc12 (centres undefined)	18µM*	?	i	i	/	/
COC(=O)[C@@H]1[C@@H](C#N)C2(c3ccccc3-c3ccccc32)N(c2ccc(Cl)cc2)N1C#N	3.7µM*	3.3µM*	?	?	23µM*	23µM*
COc1ccc(C(O)c2nc(-c3ccccc3)cs2)cc1 (centres undefined)	10µM*	13µM*	i	i	-26%	-13%
COc1cc(CCC(=O)OCC(=O)Nc2sccc2C(N)=O)cc(OC)c1OC	?	-28%	i	i	-11%	-7%
CCOc1c2ccc(C(=O)N[C@H](C)C3CCCCC3)cc2nn1CCOC	1µM*	1.8µM*	i	i	3%	-5%
OCCC1CN(Cc2cnc(-c3ccc(Cl)cc3)nc2)CCN1C1CCCC1 (centres undefined)	15µM*	23µM*	i	i	?	?
Cc1cccc(NC(=O)c2ccc(-n3c(C)nnc3C)cc2)c1	-11%	4%	i	i	/	/
Cc1ccc(NC(=O)CSc2nnc3n2CCCCC3)cc1S(=O)(=O)N1CCOCC1	-14%	-7%	?	i	-3%	-5%
CCC1(C2CCN(Cc3cc4ccccc4o3)CC2)NC(=O)N(CC2COc3ccccc3O2)C1=O (centres undefined)	21µM*	?	/	/	/	/
O=[N+]([O-])c1cccc(/C=C/c2ccccn2)c1	7%	-1%	?	i	-14%	-7%
C/C(CC1CC(C)OC1=O)=N\NC(N)=S (centres undefined)	15%	-11%	i	i	2%	3%
CC(CNC(=O)c1ccc(CSc2nc3ccncc3n2Cc2cccc(F)c2)cc1)c1ccccc1 (centres undefined)	?	23µM*	i	i	/	/
COc1cc(Cl)c(NC(=O)c2cc(S(=O)(=O)N3CCCCC3)c[nH]2)c(OC)c1	-18%	-13%	i	i	/	/
O=C(Nc1ccccc1Br)C1CCCN(S(=O)(=O)c2cccc3nsnc23)C1 (centres undefined)	?	?	i	i	/	/
C#CCOc1nc(Nc2cccc([N+](=O)[O-])c2)nc(OCC#C)n1	21µM*	?	i	i	?	?
COC(=O)c1ccc(Oc2c(Cl)cccc2[N+](=O)[O-])cc1	-20%	-25%	i	i	12%	11%
SMILES	TDP1 cell noCPT	TDP1 cell CPT	KB-3-1 tox	KB-V1 MDR tox	HT1080 IDH1KD tx	HT1080-NT tox
CC(=O)c1ccc(Nc2nc(-c3ccccc3)nc3ccccc23)cc1	21µM*	?	i	i	-20%	?
Cc1ccc(-n2nnnc2SCc2nnc(-c3ccccc3Br)o2)cc1	-26%	-8%	i	16µM*	-8%	0%
O=C(Nc1ccccc1)c1ccc(S(=O)(=O)NCC2CCCO2)cc1 (centres undefined)	-23%	-26%	?	?	4%	-8%
NS(=O)(=O)c1ccc(S(=O)(=O)N(CCc2ccccc2)Cc2ccccn2)cc1	-15%	-2%	i	i	3%	0%
CCN(CC)S(=O)(=O)c1ccc(N2CCCC2)c(NS(=O)(=O)c2ccc([N+](=O)[O-])cc2)c1	-28%	?	i	i	7%	3%
COc1ccc(NC(=O)c2cc(-c3ccc4c(c3)OCO4)on2)c(OC)c1	-3%	-19%	i	i	/	/
CN(C)c1ccc(-c2nc(-n3ccnc3)c3ccccc3n2)cc1	18µM*	13µM*	/	/	/	/
CC1CCCN(C(=O)c2cccc(S(=O)(=O)N3CCCc4ccccc43)c2)C1 (centres undefined)	10µM*	10µM*	i	i	-12%	-2%
NC(N)=Nc1nc(-c2ccccc2)c2ccccc2n1	15µM*	26µM*	?	i	18µM*	-29%
COc1ccc2c(c1)c1c(c(=O)n(Cc3ccccc3)c(=O)n1Cc1cc(C)ccc1C)n2C	-8%	7%	i	i	/	/
Cc1ccccc1CN1C(=O)C2(OCCCO2)c2ccccc21	?	11µM*	i	i	-27%	1%
CCc1ccccc1NC(=O)CN(C)C(=O)COC(=O)c1ccco1	25%	-6%	i	i	-4%	0%
COc1ccc(C(N)CCc2ccc(C)o2)cc1 (centres undefined)	18µM*	?	i	i	-12%	-12%
Cc1nnc(SCc2nc(-c3ccc(Cl)cc3)no2)n1-c1ccc(F)cc1	26µM*	?	?	i	/	/
O=C(Cn1ncc2c3ccccc3n(Cc3cccc(Cl)c3)c2c1=O)NCCCN1CCCCC1	-14%	-2%	i	?	/	/
COC(C(=O)Nc1ccnn1C1CCN(Cc2cnn(C(C)C)c2)CC1)c1ccccc1 (centres undefined)	22%	-17%	i	?	4%	22%
